High-throughput results as filed in PubChem.
A selection: hits, their analogues and other compounds. The true share with any hit is near 4.1%.
CSC inhib: blocks cancer stem cells; 1.1% of 300,000 active; inhibition, % at 7.5 µM; cancer stem cell-like cells viability, luminescence; in the data active = inhibition above about 75%; inconclusive = no clear call, values can overlap the other calls; tested in HMLE shEcad cells
Bfl-1 A1 inh: inhibitors of the anti-apoptotic protein A1, read as caspase activation. MEF A1-2A-BIM cells, Caspase-Glo 3/7 luminescence, 3 h; percent of clofoctol response, vehicle zero. AID 2462. 0.066% of 330,000 active. caspase activation, % (no concentration beside the values);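 active = over half of replicate activation scores above 10%, or exactly half above 10 with the replicate mean above 10; inconclusive = replicate mean below 10 yet half the replicates above 10; inactive = over half of replicates below 10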
Mdm2-MdmX inh: inhibitors of human Mdm2/MdmX interaction; 3% of 330,000 active; AID 485346; SaOS-2 split-luciferase Mdm2/MdmX complementation, luminescence; inhibition, % at 8 µM; O15151+Q00987;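 active = inhibition of at least 50% at 8 µM in the primary screen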
Target sequence (O15151 whole entry, looked up): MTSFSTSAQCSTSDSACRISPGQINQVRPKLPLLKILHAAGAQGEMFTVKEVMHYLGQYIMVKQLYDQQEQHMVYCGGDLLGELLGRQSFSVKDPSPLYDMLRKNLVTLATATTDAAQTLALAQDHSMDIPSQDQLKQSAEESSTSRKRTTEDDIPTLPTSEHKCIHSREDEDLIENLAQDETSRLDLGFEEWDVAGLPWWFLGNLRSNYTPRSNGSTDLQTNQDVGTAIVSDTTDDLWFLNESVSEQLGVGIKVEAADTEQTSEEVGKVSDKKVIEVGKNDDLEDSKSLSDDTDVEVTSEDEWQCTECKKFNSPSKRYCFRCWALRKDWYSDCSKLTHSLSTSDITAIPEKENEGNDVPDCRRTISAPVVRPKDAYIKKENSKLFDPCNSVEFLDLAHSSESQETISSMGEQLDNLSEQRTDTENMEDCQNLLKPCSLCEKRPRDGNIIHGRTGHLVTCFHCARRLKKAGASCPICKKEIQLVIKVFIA
Target sequence (Q00987 whole entry, looked up): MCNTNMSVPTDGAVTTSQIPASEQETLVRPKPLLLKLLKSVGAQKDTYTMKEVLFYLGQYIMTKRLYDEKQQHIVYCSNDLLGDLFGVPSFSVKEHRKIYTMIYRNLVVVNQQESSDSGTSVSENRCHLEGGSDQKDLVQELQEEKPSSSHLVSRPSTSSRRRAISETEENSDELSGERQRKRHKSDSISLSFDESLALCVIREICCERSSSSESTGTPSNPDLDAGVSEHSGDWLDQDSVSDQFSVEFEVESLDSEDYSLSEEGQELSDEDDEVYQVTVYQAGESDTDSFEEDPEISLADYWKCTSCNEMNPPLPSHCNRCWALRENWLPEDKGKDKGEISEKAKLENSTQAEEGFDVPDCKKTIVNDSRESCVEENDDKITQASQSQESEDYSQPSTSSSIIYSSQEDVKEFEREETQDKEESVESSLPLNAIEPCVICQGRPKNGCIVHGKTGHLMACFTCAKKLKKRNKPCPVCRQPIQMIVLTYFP
Beta apoptosis: beta cell apoptosis inhibition. INS-1E cytokine-induced death, ATP luminescence, 48 h; percent of positive-control rescue, neutral wells zero. protection from apoptosis, % (test concentration not listed). 0.8% of 300,000 active;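 active = Every replicate reaches about 75%, or at least half do and their mean reaches it too, limit read from the data; inconclusive = At least half of replicates reach the limit but their mean does not; inactive = Under half of replicates reach the limit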;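 also: 0% = cytokine-treated negative control wells and 100% = positive control rescue; higher means more ATP so stronger rescue from cytokine killing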
aSyn UTR inh: MLPCN primary screen, SNCA 5' untranslated region; inhibition, % (tested at 7.5 µM); 0.82% of 300,000 active; AID 1813; alpha-synuclein 5'UTR reporter, inhibitor activity; in the data active = inhibition above about 60%; inconclusive = no clear call, values can overlap the other calls;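 also: H4 neuroglioblastoma cells stably carrying SNCA 5'UTR luciferase fusion; 0% = DMSO wells and 100% = positive control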
* hit, by the source's call; ? = inconclusive; . = no result given.

SMILES	CSC inhib	Bfl-1 A1 inh	Mdm2-MdmX inh	Beta apoptosis	aSyn UTR inh
O=C(OC(c1ccc(NS(=O)(=O)c2ccccc2)cc1)(C(F)(F)F)C(F)(F)F)c1ccccc1	66.6	1.4	32.2	6.8	11.2
CCn1c(SCC(=O)N2CCN(c3ccc(Cl)cc3)CC2)nc2ccccc2c1=O	4.3	0.7	7.1	-5.8	-11.2
Cc1ccc(-c2cn(-c3ccc(OC(F)F)cc3)c3[n+]2CCCCC3)cc1	-1.9	0.2	20.6	99.9*	-6.1
O=C(NCC(=O)N(c1ccc(F)cc1)C(C(=O)NC1CCCCC1)c1cccnc1)c1ccco1 (stereo not drawn)	-36.2	0.4	13.1	1.5	-23.5
Cc1nc(C(F)(F)F)c(C(=O)N/N=C(\N)c2ccccn2)s1	10.0	0.0	34.5	77.0*	43.0
Cc1ccc(OCCn2c(NC(=O)c3ccco3)nc3ccccc32)cc1	-3.1	0.5	42.3	32.7	67.2*
Cc1ccc(C(=O)Nc2ccc3ccccc3c2)cc1	21.2	-8.9	-52.6	3.2	66.0*
COc1ccccc1-c1nc(-c2ccccn2)no1	44.5	-9.4	29.0	.	76.5*
O=C(NCCS(=O)(=O)N1CCCCCC1)c1ccc(F)cc1	.	-0.5	-1.4	0.3	-0.3
COc1ccc(OC)c(S(=O)(=O)NC(C)c2ccc(-n3ccnc3)cc2)c1 (stereo not drawn)	-9.8	13.3*	16.1	-5.9	.
Cc1ccccc1-c1nc(-c2ccccn2)no1	-0.7	-0.5	-28.5	43.9	95.0*
CCCc1nc(SCC(=O)NCC2CCCO2)c2c(=O)n(C)c(=O)n(C)c2n1 (stereo not drawn)	1.0	0.5	-28.0	3.0	15.4
O=C1C=C(c2ccc(Cl)c(C(F)(F)F)c2)C[C@@H](c2ccc3c(c2)OCO3)C1	109.9*	-0.9	17.5	-2.7	.
Cc1onc(-c2ccccc2)c1-c1nnc(COC(=O)c2ccc(O)cc2)o1	.	.	8.1	.	.
COc1ccccc1-c1sc2ccccc2c1-c1ccc(O)cc1	.	0.4	24.5	6.5	.
CCCCCc1ccc(-c2cn(Cc3ccc(C)cc3)nn2)cc1	-4.6	-0.3	-8.6	4.4	-99.5
CCCn1c(=O)c(C(=O)N/N=C/c2ccc(F)cc2)c(O)c2ccccc21	8.8	-0.5	14.7	18.4	-6.1
Cc1ccc(C(=O)Cn2nnc3c(sc4nc5c(c(-c6ccccc6)c43)CCC5)c2=O)cc1	85.8*	-0.4	-5.8	0.5	-4.7
Cc1ccc(-c2ccc([C@H]3[C@@H]4C=CCC[C@@]4(C)C(=O)N3Cc3ccccc3)c(F)c2)cc1	96.3*	0.0	39.2	5.0	22.2
CCOC(=O)c1c(NC(=O)c2nn(CC)cc2Br)sc2c1CCCCC2	84.6*	-0.1	26.5	7.5	20.2
CC(C)(C)[C@H]1CCC(=O)N([C@H](CSc2ccccc2)Cc2ccccc2)CC1	139.2*	1.1	10.9	6.4	-2.6
COc1ccc(NC(=O)C2CCCN(S(C)(=O)=O)C2)cc1Cl (stereo not drawn)	-3.8	1.7	-1.3	-2.9	17.3
CCN(CC)CCN(C(=O)c1ccc2c(c1)CCCC2)c1nc2c(C)cccc2s1	29.6	0.0	32.2	8.2	20.2
O=[N+]([O-])c1ccc(/C=N/Nc2ccnc3cc(Cl)ccc23)o1	15.2	-0.1	18.4	106.9*	-49.2
CC(C)(C)c1cc[n+](C2=C([O-])c3ccccc3C(=O)/C2=N\S(=O)(=O)c2ccccc2)cc1	27.5	0.0	29.0	82.4*	84.0*
SMILES	CSC inhib	Bfl-1 A1 inh	Mdm2-MdmX inh	Beta apoptosis	aSyn UTR inh
Cc1ccc([N+](=O)[O-])cc1NC(=O)c1ccc2c(c1)OCO2	-8.3	0.3	-9.6	-2.3	-21.1
COc1ccc(-n2cc(CN[C@H]3CCCCNC3=O)c(-c3cccc(F)c3)n2)cc1	-11.5	0.9	-14.5	-2.2	-16.3
C=C(C)C1Cc2c(C)nn(-c3cccc4ccccc34)c2C1 (stereo not drawn)	95.6*	0.4	10.0	65.6	27.9
CCC(c1nnnn1Cc1ccco1)N1CCN(c2cc(Cl)ccc2C)CC1 (stereo not drawn)	94.3*	2.8	-6.2	0.7	32.8
COCc1ccc(CN2CCC(n3nccc3NC(=O)CCOc3ccccc3)CC2)o1	-11.4	-0.4	4.7	-1.8	4.8
COc1ccccc1N1CCN(c2ncc(C(=O)N3CCN(c4cccc(Cl)c4)CC3)c3ccccc23)CC1	19.6	-0.3	33.0	88.7*	-16.1
CC1(C)Oc2ccc3ccc(=O)oc3c2-c2cnoc21	-13.8	0.1	26.9	-1.3	5.4
CCOc1ccc(S(=O)(=O)NCc2ccncc2)cc1	21.6	-0.7	6.3	115.6*	15.7
CCOc1ccc(C(=O)C2CCN(C(=O)c3ccc([N+](=O)[O-])cc3)CC2)cc1	-2.0	-0.1	1.1	.	10.5
COc1ccc(OCc2cc(C(=O)N[C@H]3CCCCNC3=O)no2)c(Cl)c1	-2.1	-0.2	1.1	6.8	-56.0
CCc1cccc2c(C(=O)CN3C(=O)NC(C)(c4cccc5ccccc45)C3=O)c[nH]c12 (stereo not drawn)	103.5*	0.0	39.6	-8.4	-27.8
COc1ccc(-c2cn[nH]c2-c2ccc(OCC(=O)NN)cc2O)cc1OC	-4.3	0.2	14.3	0.8	25.6
COc1cccc(COc2cc3ccccc3nc2C)c1	14.6	-1.4	-8.7	98.4*	-95.8
O=C1N=c2ccccc2=C1c1sc(=S)n(NC(=O)c2ccccc2)c1O	-0.7	0.3	-4.4	-0.8	13.4
Cc1cc(C)n2nc(C(=O)OCC(=O)N(C)C3CCCCC3)nc2n1	-10.0	2.6	12.8	-0.7	-3.6
COc1cc(NC(=O)c2ccco2)c(C(=O)OCC(=O)c2c[nH]c3ccccc23)cc1OC	82.8*	-0.3	49.7	42.6	11.4
O=C(CCCN1C(=O)C2CC=CCC2C1=O)Nc1cccc(F)c1 (stereo not drawn)	-8.8	0.5	12.7	-0.7	7.4
CCCc1nc2nc(C)c(NS(=O)(=O)c3ccc(Cl)cc3)c(=O)n2[nH]1	1.3	-0.1	14.4	0.2	-10.7
Cc1ccc(N2C(=O)c3ccccc3C2O)nc1 (stereo not drawn)	49.9	-7.4	.	45.7	72.7*
Cn1cc(CNCc2cn[nH]c2-c2ccc(F)cc2)c(-c2ccc3c(c2)OCCO3)n1	-10.2	0.0	12.7	-3.3	-13.8
COc1cc(OC)c2c(-c3ccccc3)cc(=O)oc2c1	-5.8	-0.8	28.2	-0.1	-12.9
O=C1C2C3C=CC(C3)C2C(=O)N1/N=C/c1cn(Cc2ccccc2)c2ccccc12 (stereo not drawn)	72.7	-0.5	16.8	-1.1	66.5*
CC(=O)C(Cc1ccccc1)NC(=O)COC(=O)CCN1C(=O)C2CC=CCC2C1=O (stereo not drawn)	-13.5	-1.3	15.1	4.3	-1.3
CC(=O)N(O)CCCCCNC(=O)CCC(=O)N(O)CCCCCNC(=O)CCC(=O)N(O)CCCCCN	19.1	0.3	23.7	4.9	74.6*
Cc1nc2cc(-c3ccc(Cl)cc3)nn2c(C)c1CCC(=O)NC(C)c1ccc2c(c1)OCCO2 (stereo not drawn)	12.4	-0.6	0.4	10.4	73.8*
O=C(CCCNC(=O)c1ccc(Cl)cc1)NCc1ccccc1F	-7.4	0.5	8.8	-2.4	9.3
CCOC(=O)c1nn(-c2ccc(F)cc2)c(-c2ccccc2)c1C(=O)c1ccccc1	78.3*	0.1	-6.9	23.7	21.0
